The values below come from PubChem BioAssay AID1508600 (Functional Genomics Laboratory (NCATS/FGL), 2020).

Screen size: about 53,000 sequences; about 3,700 (7%) were called active.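 The calls were made as follows: active = gene knockdowns whose robust z-score for IL-1 alpha signal is at least 2 or at most -2, so actives lie on both sides; inactive = the rest.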 This excerpt belongs to a sample that is enriched for actives.

The test can be described thus: Components of the Cytosolic LPS Sensing Pathway: Gene Identification via Genome-wide siRNA Screen.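 Also: robust z of the log signal after scaling to non-targeting control siRNA wells of the plate.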 The conditions noted are these: RAW264.7 macrophages, IL-1a HTRF, actives lie on both sides, screened at 100 nM (by protocol), cells primed 5 h with Pam3CSK4 first. The gist of the method: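 Supernatant IL-1a by HTRF from RAW264.7 cells primed with Pam3CSK4 (5 hours) and transfected with LipidA (24 hour) after 48h siRNA knockdown at 100 nM; cell viability checked with CellTiter-Glo.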
A general note: TR-FRET usually uses a lanthanide donor and a delayed reading to cut background.
Turning to GGGUCAGUGUGGAGAGUACTT against Col13a1, the z-score was 0.679 (inactive).

CCUGUAACCUUGCUUAAUGTT against Hoxc6: the z-score is 0.0208 (inactive).

GCUAUGGGUAAACUUUUUGTT against Olfr354: the z-score is 0.905 (inactive).

Take GGAACUCUGUAGACAGAAUTT against Lpin1: the z-score was 0.705 (inactive).

In the case of GCCAGUAUGCUGUAUGGCUTT against Bcas3, the z-score was -0.712 (inactive).

As for CCAGACAUGAUACUCCGGCTT against Tssk3, the z-score is 2.57 (active).

GGAACUGUCCGAUCUUAGATT against Prrg4: the z-score is -1.88 (inactive).

Take GGAAAUAUCCUAAACAGAATT against Gdpd2: the z-score is -0.864 (inactive).

Regarding GGUGGAACAGUGGAAUUCGTT against Grhpr, the z-score is 2.41 (active).

In the case of AACCAGAGGUCCUAAAUACTT against Mmp28, the z-score was -0.948 (inactive).

With GGACUUCAGCAACUAUAGUTT against Ggt7, the z-score is -0.631 (inactive).

For the sequence GGAAAAAGCGGAAAUUCAGTT against Pgbd5, the z-score is -0.276 (inactive).

For the sequence GGAAAUAGUACAGAAACCATT against Mcph1, the z-score is -2.44 (active).

For the sequence CCACUCAUUGUUCAUGGAATT against Olfr1490, the z-score is 0.798 (inactive).

With GCCGUGAUGCCUAAAAUGCTT against Olfr543, the z-score is -0.306 (inactive).

Regarding CGGUAUGAGUAGGAUCUCCTT against Cd83, the z-score is -0.577 (inactive).

Consider GGUGCUGAAUUUGAUCAAGTT against Rpa2, for which the z-score was 1.83 (inactive).

CCUGAAAUGCUAAGACUACTT against Gm5142: the z-score was 1.15 (inactive).

For the sequence GGGAAUUUACUGCAGGAUATT against Itln1, the z-score was 2.72 (active).

In the case of GCUACUGCAUUCUCUAUCATT against Actl9, the z-score was 1.94 (inactive).

As to GCCUCAUCGUAUAUAAAAUTT against Atp5mpl, the z-score is -1.64 (inactive).

GGGCUUCAUCAACUAUCUUTT against Spint1: the z-score was 1.03 (inactive).

On to CCCAGAGCAUUCCUAUUACTT against Klrg2, for which the z-score is -2.84 (active).

Regarding GGAGAAAUCCCUUCACGGUTT against Mas1, the z-score was 0.449 (inactive).

Take GCUUCAUCUUACCUACUCATT against Synb: the z-score was -0.825 (inactive).

For the sequence GGACGCAUGAUGUGGGUUCTT against Tmem41a, the z-score is -0.626 (inactive).

“GGAACUCUGGAAUAAUCUGTT against St6galnac2”: the z-score is 1.58 (inactive).

On to GGAGCCAGUCCAAAUUGCATT against Il13ra1, for which the z-score is 0.561 (inactive).

With GGCCUCUUAUGUCAACCUGTT against Rpsa, the z-score was -1.57 (inactive).

In the case of GGUGAGGUAGGUUACUCAGTT against Reps1, the z-score was -2.16 (active).

As for GGAAAGAAGAAACAUUCCUTT against Socs5, the z-score is 0.495 (inactive).

Regarding GGCUGUCAAGAAGCACAUCTT against Inhba, the z-score was 1.08 (inactive).

Take GGUACAGUGCAUCGACAUGTT against Eng: the z-score is 0.879 (inactive).

Turning to GCGGAGGAGUUUUCUUCGATT against Susd4, the z-score is 0.93 (inactive).

With GGGUUUUGAGAUGUAAUGATT against Marchf8, the z-score was 0.0734 (inactive).

CCAAUUGGGCCACACGUAATT against Tial1: the z-score is 1.15 (inactive).

CGGCAUCAUUCAUUCAUUATT against Pacrgl: the z-score is 2.01 (active).

Take GCCAGGGACUUGCUAUUGATT against Txlna: the z-score is -0.24 (inactive).

For the sequence GGAGAUCACAGCAAUCCGATT against Ccna1, the z-score was -1.01 (inactive).

GCGGGUUAACUUGUUUGGUTT against Zcwpw1: the z-score is 0.525 (inactive).

On to “GGUCUUCAGCACCUUUGAATT against Ccl2”, for which the z-score was -0.903 (inactive).

Take GGAGGCUCUACUUUUGUAGTT against Olfr611: the z-score was -2.16 (active).

With GCUCAUGGACCAACCUAUGTT against Olfr1180, the z-score was 0.501 (inactive).

For GGGCCAGCAUGUUAUCUGUTT against Kat8, the z-score is -0.8 (inactive).

For the sequence GGUUAUUUCUCUCUCCCUATT against Creld1, the z-score was 0.524 (inactive).

Take CGUUGUUUAUUCCAAAGAGTT against Runx1: the z-score was 0.44 (inactive).

Turning to GGACACAAGGUCGCCAUCUTT against Tcf7l1, the z-score is -0.502 (inactive).

Take GGAUCAACGGAUUUUAGAATT against Gcfc2: the z-score was 1.21 (inactive).

For the sequence GCAUGAGUUAGACCAUAAUTT against Phf12, the z-score is -2.59 (active).

As to CGUGUUCAAAAGAGUUUUCTT against Sos1, the z-score is 1.22 (inactive).

For CCUGAUAUUCAUGACCAAATT against Wasf2, the z-score was -0.0177 (inactive).

Regarding CUAGAUGCACAGAAUAGCATT against Prm1, the z-score was -1.83 (inactive).

With GGAUUGGUUUAGUCAAUAATT against Psmc4, the z-score is -2.03 (active).

Take GCUCUUAUCAGCAUGUAUATT against Birc6: the z-score was 1.7 (inactive).

In the case of CCUGCUCUCCUCAUUAUGUTT against Rnls, the z-score was -0.115 (inactive).

GGACAGAAUACGUGAGGAGTT against Septin5: the z-score was -0.427 (inactive).

Consider GGAGGUUACAUAACAGGUGTT against Itsn2, for which the z-score is 1.86 (inactive).

With CGCCUUCCUUCAACACGCATT against 1700049L16Rik, the z-score is -1.12 (inactive).

Regarding GGCAGUUCAAAAGACCACATT against Zcchc7, the z-score is 2.38 (active).

Take GCUGAGGCAUAAAAACGAGTT against Atad3a: the z-score is -0.643 (inactive).

Take GGAACUUCCUGUUCAGAAATT against Eci3: the z-score was 0.881 (inactive).

In the case of GGUUAAGGAUGCUCAAGUATT against Krt20, the z-score is -0.187 (inactive).

Regarding GACCUUGGUUAUUCUACAGTT against Olfr1087, the z-score was -1.14 (inactive).

On to GUCUUAUACACGUGUGGACTT against Cklf, for which the z-score is -0.198 (inactive).

GGUGGACGUACUUUUUAACTT against Gata3: the z-score is 2.59 (active).

With GGGCUGCUAUUUUGAUGGUTT against Chrd, the z-score was 0.704 (inactive).

In the case of GGACAGUAUAGUGGAGAUCTT against Fgf22, the z-score is 1.66 (inactive).

For CGACCUUCAAGGCAAUAUUTT against Anapc2, the z-score is -0.573 (inactive).

GGAGCACAGUUUUGGUGCUTT against Olfr576: the z-score is 1.82 (inactive).

As for GCUCUGUUAAGGAAGAACATT against Safb2, the z-score was 2.02 (active).

Take CCAAUUGCUAAUCCUUUGUTT against Pin1: the z-score was 1.52 (inactive).

For CCAAAAUAAGUGUGGUCAATT against Vstm2l, the z-score was -0.623 (inactive).

With GGGCAGGAAAAAAAAUUCATT against Vps13b, the z-score was 1.68 (inactive).

Regarding GGUUCUAUGCUGAAGGUCATT against Lhfpl2, the z-score was 0.358 (inactive).

On to GCAGAGUGUGGUUAGUGGGTT against Cobl, for which the z-score is -0.218 (inactive).

With “GGCCUUCACUGAUGAAUGUTT against Pramel32”, the z-score was -2.21 (active).

As to GGUUAAUAAUGCGACAGCATT against Rbfox1, the z-score is 0.00257 (inactive).

For GGAGAUAAUUGGUUUACAGTT against Vmn1r23, the z-score was -0.647 (inactive).

GGAAACCUAUGUCUCAAGATT against Mrps36: the z-score is -0.332 (inactive).

As for GGUCUACUUCUUUUUUACGTT against Sema4d, the z-score was 0.467 (inactive).

As for CCAUAUAACUGCCAAUAAUTT against Ankrd7, the z-score was -2.02 (active).

Regarding CCUCCUCUCUGUUUUCUACTT against Olfr699, the z-score was -1.16 (inactive).

As for GCGGUAUGGGAAGCUAAAGTT against Rhbdf1, the z-score was 0.617 (inactive).

Turning to GCAAGUUGUCAAAUCUAAATT against Tspan13, the z-score is 1.42 (inactive).

Turning to GGCAGAAGAACUUUUCCAGTT against Capsl, the z-score was 0.874 (inactive).

For the sequence GUUGAGUGGCUGUGAUAUATT against Nms, the z-score is -0.00159 (inactive).

As for GGAACUGGAUCAAGAAUUUTT against Hhat, the z-score is 0.0393 (inactive).

On to GGAGUUCAAGACGGAGAAGTT against Gpr27, for which the z-score was 0.000428 (inactive).

Take CGGUCAUUAAAACUUACAGTT against Hells: the z-score is 2.69 (active).

With CCUCAUAUAUCCCUAAUUATT against Camk1g, the z-score was -0.982 (inactive).

Take GGAUGCUAGACUAAUACUATT against Slc25a32: the z-score is 1.3 (inactive).

As for GGCCCAUUCAGAUCAUCCATT against Vmn1r65, the z-score was -0.197 (inactive).

As for GGAGUUUUUAUUCAAGGAATT against Slc35b3, the z-score was -1.07 (inactive).

In the case of GGAGGAGAAAACAGGAAUUTT against H2-Eb1, the z-score was -0.03 (inactive).

For GCUGCUUAAGUACAUCAGATT against Grm4, the z-score is -0.401 (inactive).

Consider CGGGAAACUUAGGUAUGAUTT against Olfr1009, for which the z-score was -3.05 (active).

As for GGCAUUAAAGACCUGUUAATT against Kpnb1, the z-score was -0.887 (inactive).

Regarding GGAUGUCUACUGGAAUGUUTT against Pigv, the z-score was -1.16 (inactive).

With CCAAAAAAGUUAGUUGUGGTT against Phf6, the z-score was 1.23 (inactive).

Consider GGCUAUCCAGAGAUACGUGTT against Snrnp25, for which the z-score was -0.571 (inactive).

On to GGACUGAGAACCAAAGCUGTT against D630044L22Rik, for which the z-score was -3.15 (active).

Regarding GCUAAUACGAUUUACUUUGTT against Cntn6, the z-score was 0.586 (inactive).

Take GGAUAAAUUUCAAGAUGUGTT against Naip5: the z-score is -0.552 (inactive).

Take GGAUCAUUUCUGGCAAGAGTT against Irf7: the z-score is -0.379 (inactive).

Take GGUAAAUGUGAAUGUAAGGTT against Ntn4: the z-score is 0.73 (inactive).

As for GGAUCUCUAUAGCAUCGUGTT against Col18a1, the z-score is 0.249 (inactive).

Consider GCAUAGUUGGAACCGUAUUTT against Tdpoz3, for which the z-score was 2.25 (active).
